According to PubChem BioAssay (Tox21):
Unmarked numbers belong to inactive results. Results filed as inconclusive are left out. Where a call stands in place of a potency, no number is given. Activity calls are given as the source filed them. Unless noted, the call rests on the fitted dose curve.

What was measured:
[1] = Nuclear factor erythroid 2-related factor 2/antioxidant responsive element (Nrf2/ARE) small molecule agonists: qHTS cell viability counter screen in human keratinocytes (AID 1919968; active means well fitted curve in the direction sought with a large enough effect in the repeat runs; an effect the other way counts as inactive or inconclusive; further: nearly all actives have a fitted effect of over 55% in size)
How it was run: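 Measured as CellTiter-Fluor fluorescence, this readout tracks cytotoxicity in the same wells as the ARE-luciferase screen. HaCaT reporter cells (1,500/well) received compounds after a 5 h pre-incubation and were exposed for 23 h.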

[2] = Nuclear factor erythroid 2-related factor 2/antioxidant responsive element (Nrf2/ARE) small molecule agonists: luciferase reporter gene qHTS assay in human keratinocytes (AID 1919969); further: nearly all actives have a fitted effect of over 35% in size; further: potency means the concentration at half of the fitted maximal effect
[3] = molecular target: Gonadotropin-releasing hormone receptor (Homo sapiens) (UniProt P30968); assay: Human gonadotropin-releasing hormone receptor (GnRHR) small molecule agonists, calcium flux assay in GnRHR-HEK293 cells (AID 1920063); further: nearly all actives have a fitted effect of over 35% in size
How it was run: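 Fluorescence kinetics (480 nm excitation, 540 nm emission; 3 min, 1 s steps) report calcium mobilisation in human GnRHR-HEK293 cells in agonist mode. Dye incubation: 1 h, 37 C.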

[4] = molecular target: KiSS-1 receptor (Homo sapiens) (UniProt Q969F8); assay: Human kisspeptin (KISS1R) small molecule agonists, calcium flux assay in KISS1R-HEK293 cells (AID 1920064; active means well fitted curve in the direction sought with a large enough effect in the repeat runs; an effect the other way counts as inactive or inconclusive)
How it was run: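 Measures KISS1R agonism through calcium-sensitive dye fluorescence in stably transfected HEK293 cells, read for 3 min after pin-tool compound delivery; 15-point titrations in triplicate.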

[5] = G protein-coupled receptor (GPCR) small molecule agonists, calcium flux assay: HEK293 wild type cell line counter screen (AID 1920065)
How it was run: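 Readout: fluorescence at 480 nm excitation/540 nm emission, sampled at 1 s intervals for 3 min. Cells had been cultured 18 h, then dye-loaded 1 h at 37 C before compound or ATP addition.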

[6] = p53 small molecule agonists, cell-based qHTS assay with human liver microsomes (AID 1963577);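 further: p53 response element beta-lactamase reporter cells with liver microsomes plus NADPH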
How it was run: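 With metabolic activation: human liver microsomes (0.5 mg/mL final) plus NADPH (0.5 mg/mL final) added alongside compounds to p53RE-bla cells; 16 h 37 C exposure; beta-lactamase read by LiveBLAzer fluorescence.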

[7] = p53 small molecule agonists, cell-based qHTS assay with rat liver microsomes (AID 1963578)
How it was run: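 Metabolic activation by rat liver microsomes and NADPH, each 0.5 mg/mL final, added right after compounds to p53RE-bla reporter cells (4,000/well, plated 5 h earlier). 16 h at 37 C, then LiveBLAzer substrate for 2 h at room temperature in the dark; fluorescence read-out.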

[8] = molecular target: 5-hydroxytryptamine receptor 2A (Homo sapiens) (UniProt P28223); assay: 5-hydroxytryptamine receptor 2A (HTR2A) small molecule agonists, cell-based qHTS assay (AID 1963587); further: nearly all actives have a fitted effect of over 30% in size
How it was run: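 HTR2A-CHO cells, plated 18 h at 37 C/5% CO2, dye-loaded 1 h at 37 C; compounds in DMSO added by pin tool (agonist mode). Intracellular calcium flux read as kinetic fluorescence on FDSS over 2 min at 1 s intervals.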

[9] = molecular target: Muscarinic acetylcholine receptor M1 (Homo sapiens) (UniProt P11229); assay: Cholinergic receptor muscarinic 1 (CHRM1) small molecule antagonists, cell-based qHTS assay (AID 1963588); further: nearly all actives have a fitted effect of over 40% in size; further: potency means the concentration at half of the fitted maximal effect
How it was run: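 CHRM1-CHO calcium-flux assay, antagonist mode. Cells were seeded 18 h, dye-loaded 1 h at 37 C and given compound for 5 min at RT, then acetylcholine was added at 50nM. FDSS fluorescence was read 3 min; 15 concentrations, three runs.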

[10] = molecular target: Muscarinic acetylcholine receptor M1 (Homo sapiens) (UniProt P11229); assay: Cholinergic receptor muscarinic 1 (CHRM1) small molecule agonists, cell-based qHTS assay (AID 1963589); further: nearly all actives have a fitted effect of over 35% in size
How it was run: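 Each compound was tested at 15 concentrations across three independent runs on dye-loaded CHO cells stably expressing human CHRM1, reading intracellular calcium fluorescence kinetically at 1 sec intervals.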

[11] = cAMP Responsive Elements (CRE) small molecule antagonists, cell-based qHTS assay (AID 1963591; active means well fitted inhibition curve with a large enough effect in the signal ratio in the repeat runs, not every such curve was filed as active; the % refers to the signal ratio)
How it was run: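 Inhibition of NKH477-driven (0.25 uM final) CRE-beta-lactamase signal in HEK293T cells, 3 h compound exposure at 37 °C, detected by FRET substrate fluorescence.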

[12] = molecular target: D(2) dopamine receptor (Homo sapiens) (UniProt P14416); assay: Dopamine D2 receptor (DRD2) small molecule agonists, cell-based qHTS assay (AID 1963594); further: nearly all actives have a fitted effect of over 35% in size
How it was run: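 HEK293 cells stably expressing DRD2 were cultured 24 h at 37 C, then given Ro20-1724 (0.1 mM final) and compounds for 10 min at room temperature. NKH477 (200nM) was then added for 30 min. cAMP was read by HTRF.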

[13] = molecular target: D(2) dopamine receptor (Homo sapiens) (UniProt P14416); assay: Dopamine D2 receptor (DRD2) small molecule antagonists, cell-based qHTS assay (AID 1963595; active means well fitted inhibition curve with a large enough effect in the signal ratio in the repeat runs, with a control signal flat; the % refers to the signal ratio)
How it was run: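 DRD2-HEK293; 0.1 mM Ro20-1724; cpd 10 min RT; NKH477 200 nM + quinpirole 12 nM, 30 min RT; HTRF cAMP (cAMP-d2/anti-cAMP cryptate), 665/620 nm ratio after 1 h.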

[14] = p53 small molecule agonists, cell-based qHTS assay with human liver microsomes: qHTS cell viability counter screen (AID 1963579); further: nearly all actives have a fitted effect of over 45% in size; further: potency means the concentration at half of the fitted maximal effect
How it was run: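 Metabolic activation used human liver microsomes and NADPH, both 0.5 mg/mL final, over 16 hours at 37 C on p53RE-bla cells (4,000/well). Cytotoxicity measured by CellTiter-Glo luminescence, 30 min at room temperature.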

[15] = p53 small molecule agonists, cell-based qHTS assay with rat liver microsomes: qHTS cell viability counter screen (AID 1963580); further: nearly all actives have a fitted effect of over 45% in size
How it was run: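 p53RE-bla HCT-116 cells (4,000/well) rested 5 h at 37 C, then given Tox21 compounds in DMSO with rat liver microsomes (0.5 mg/mL final) plus NADPH (0.5 mg/mL final) for 16 h at 37 C. Viability read by CellTiter-Glo luminescence after 30 min at room temperature.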

[16] = p53 small molecule agonists, cell-based qHTS assay: qHTS cell viability counter screen (AID 1963581); further: nearly all actives have a fitted effect of over 45% in size
How it was run: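 In the same plates used for the p53 bla reporter, HCT-116 cells given compounds for 16 h at 37 C received CellTiter-Glo; luminescence was recorded 30 min later at room temperature.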

[17] = p53 small molecule agonists, cell-based qHTS assay (AID 1963582; active means well fitted activation curve with a large enough effect in the signal ratio in the repeat runs, not every such curve was filed as active; the % refers to the signal ratio; further: potency means the concentration at half of the fitted maximal effect)
How it was run: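 Compounds are pin-transferred in DMSO onto p53RE-bla cells and incubated 16 h at 37 C. The B/G FRET beta-lactamase substrate is then applied for 2 h at RT and fluorescence recorded.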

[18] = cAMP Responsive Elements (CRE) small molecule agonists, cell-based qHTS assay (AID 1963590)
How it was run: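 Cell line: CRE-bla HEK 293T; medium DMEM/10% dialyzed FBS/0.1 mM NEAA/1 mM pyruvate/25 mM HEPES; 3 h compound exposure; beta-lactamase FRET readout after 2 h substrate loading at RT.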

[19] = molecular target: Beta-2 adrenergic receptor (Homo sapiens) (UniProt P07550); assay: Adrenergic beta2 receptor (ADRB2) small molecule antagonists, cell-based qHTS assay (AID 1963592); further: series mostly up to about 92 µM; nearly all actives have a fitted effect of over 50% in size
How it was run: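 Cells (CHO, stable ADRB2 overexpression) incubated 18-20hr at 37C; compounds added from DMSO; agonist mix (1nM isoproterenol, 100uM IBMX, 25uM Ro-20-1724) added; 0.5hr RT; d2-cAMP and anti-cAMP-cryptate added; 1hr RT; 665/615 nm read.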

[20] = molecular target: 5-hydroxytryptamine receptor 2A (Homo sapiens) (UniProt P28223); assay: 5-hydroxytryptamine receptor 2A (HTR2A) small molecule antagonists, cell-based qHTS assay (AID 1963586); further: nearly all actives have a fitted effect of over 45% in size
How it was run: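 Antagonist-mode intracellular calcium assay: DOI (4 nM) added after 5 min compound pre-incubation at room temperature to dye-loaded HTR2A-CHO cells. Fluorescence followed for 3 min, sampled every second.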

Chain of D(2) dopamine receptor (Homo sapiens) (P14416 whole entry, looked up): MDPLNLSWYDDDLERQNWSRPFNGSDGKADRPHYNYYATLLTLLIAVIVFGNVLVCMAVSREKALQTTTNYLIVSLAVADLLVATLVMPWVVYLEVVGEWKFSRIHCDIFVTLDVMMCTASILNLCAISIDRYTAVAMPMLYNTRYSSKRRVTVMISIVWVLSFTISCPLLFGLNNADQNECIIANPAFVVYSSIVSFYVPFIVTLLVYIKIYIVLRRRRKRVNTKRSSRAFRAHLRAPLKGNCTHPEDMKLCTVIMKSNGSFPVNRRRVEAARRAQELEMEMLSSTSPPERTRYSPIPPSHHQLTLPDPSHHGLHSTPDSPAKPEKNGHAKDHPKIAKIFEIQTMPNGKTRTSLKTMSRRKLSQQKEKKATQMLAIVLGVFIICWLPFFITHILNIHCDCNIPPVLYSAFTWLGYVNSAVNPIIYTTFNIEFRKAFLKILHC
Chain of Beta-2 adrenergic receptor (Homo sapiens) (P07550 whole entry, looked up): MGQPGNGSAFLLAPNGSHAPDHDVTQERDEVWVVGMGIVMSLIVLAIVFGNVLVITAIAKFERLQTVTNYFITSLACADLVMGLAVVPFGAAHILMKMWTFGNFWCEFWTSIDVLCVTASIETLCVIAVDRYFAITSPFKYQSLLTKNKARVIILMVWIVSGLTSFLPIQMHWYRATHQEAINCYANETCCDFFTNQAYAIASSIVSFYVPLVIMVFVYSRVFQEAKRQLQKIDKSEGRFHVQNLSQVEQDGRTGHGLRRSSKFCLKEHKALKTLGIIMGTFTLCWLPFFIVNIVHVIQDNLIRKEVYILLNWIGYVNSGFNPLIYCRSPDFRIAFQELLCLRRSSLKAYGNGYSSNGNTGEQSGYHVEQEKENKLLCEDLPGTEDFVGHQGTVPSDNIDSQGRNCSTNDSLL
Chain of KiSS-1 receptor (Homo sapiens) (Q969F8 whole entry, looked up): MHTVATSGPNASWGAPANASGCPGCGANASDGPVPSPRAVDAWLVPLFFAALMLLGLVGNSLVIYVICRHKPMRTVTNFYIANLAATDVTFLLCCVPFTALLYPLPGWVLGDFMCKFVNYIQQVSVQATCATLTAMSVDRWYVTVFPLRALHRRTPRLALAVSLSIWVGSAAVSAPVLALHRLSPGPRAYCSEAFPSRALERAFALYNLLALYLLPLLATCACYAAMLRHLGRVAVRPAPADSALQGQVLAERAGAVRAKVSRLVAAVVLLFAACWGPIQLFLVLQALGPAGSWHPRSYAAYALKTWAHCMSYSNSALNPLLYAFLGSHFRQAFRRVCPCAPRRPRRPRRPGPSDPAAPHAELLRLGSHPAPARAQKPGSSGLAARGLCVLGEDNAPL
Chain of Gonadotropin-releasing hormone receptor (Homo sapiens) (P30968 whole entry, looked up): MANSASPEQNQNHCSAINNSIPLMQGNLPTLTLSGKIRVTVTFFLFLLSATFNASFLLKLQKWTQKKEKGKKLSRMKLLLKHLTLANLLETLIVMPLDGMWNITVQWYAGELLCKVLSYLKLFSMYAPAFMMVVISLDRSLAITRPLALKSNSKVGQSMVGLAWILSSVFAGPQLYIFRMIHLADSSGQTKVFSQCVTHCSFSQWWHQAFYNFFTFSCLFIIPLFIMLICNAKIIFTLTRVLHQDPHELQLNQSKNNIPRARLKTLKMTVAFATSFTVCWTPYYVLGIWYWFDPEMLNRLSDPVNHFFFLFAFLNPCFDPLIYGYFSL
Chain of Muscarinic acetylcholine receptor M1 (Homo sapiens) (P11229 whole entry, looked up): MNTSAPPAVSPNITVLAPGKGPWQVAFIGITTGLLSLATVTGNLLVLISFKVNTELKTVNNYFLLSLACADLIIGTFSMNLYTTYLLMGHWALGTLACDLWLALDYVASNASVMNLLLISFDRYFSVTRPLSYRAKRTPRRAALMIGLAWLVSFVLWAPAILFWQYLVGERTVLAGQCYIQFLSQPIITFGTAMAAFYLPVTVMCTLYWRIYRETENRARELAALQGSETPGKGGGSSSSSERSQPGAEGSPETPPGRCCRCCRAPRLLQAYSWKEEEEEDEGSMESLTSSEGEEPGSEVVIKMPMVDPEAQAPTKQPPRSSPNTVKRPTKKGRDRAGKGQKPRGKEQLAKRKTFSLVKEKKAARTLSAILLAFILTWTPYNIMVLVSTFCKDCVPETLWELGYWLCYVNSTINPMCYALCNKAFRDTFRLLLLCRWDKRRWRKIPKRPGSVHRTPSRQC
Chain of 5-hydroxytryptamine receptor 2A (Homo sapiens) (P28223 whole entry, looked up): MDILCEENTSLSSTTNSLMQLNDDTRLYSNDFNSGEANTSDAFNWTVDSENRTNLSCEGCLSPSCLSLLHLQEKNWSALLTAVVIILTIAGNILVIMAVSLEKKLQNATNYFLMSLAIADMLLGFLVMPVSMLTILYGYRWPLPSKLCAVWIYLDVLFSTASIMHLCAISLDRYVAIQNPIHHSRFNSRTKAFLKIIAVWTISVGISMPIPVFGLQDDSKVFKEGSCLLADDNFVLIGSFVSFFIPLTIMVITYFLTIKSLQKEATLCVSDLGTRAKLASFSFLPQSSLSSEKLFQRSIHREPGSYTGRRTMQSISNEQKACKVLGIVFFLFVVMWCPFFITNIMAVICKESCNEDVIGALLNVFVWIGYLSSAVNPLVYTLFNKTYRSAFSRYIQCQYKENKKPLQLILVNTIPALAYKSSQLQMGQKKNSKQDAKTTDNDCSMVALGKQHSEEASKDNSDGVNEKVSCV

Compound | Potency [1] | Potency [2] | Potency [3] | outcome [4] | outcome [5] | Potency [6] | Potency [7] | Potency [8] | Potency [9] | Potency [10] | Potency [11] | Potency [12] | Potency [13] | Potency [14] | Potency [15] | Potency [16] | Potency [17] | Potency [18] | Potency [19] | Potency [20]
CNCCC(Oc1ccccc1OC)c1ccccc1 (stereo not drawn) | inactive | inactive | inactive | inactive | inactive | inactive | inactive | inactive | 16.3 µM (active) | inactive | inactive | inactive | inactive | – | – | – | – | – | – | –
O=P(O)(O)C(O)(Cc1cccnc1)P(=O)(O)O | inactive | inactive | inactive | inactive | inactive | inactive | – | – | – | – | inactive | inactive | inactive | inactive | inactive | inactive | inactive | inactive | inactive | –
C=CC(=O)OCCOC(=O)CCC(=O)O | inactive | 61.1 µM (active) | inactive | inactive | inactive | inactive | – | inactive | inactive | inactive | – | inactive | inactive | inactive | inactive | inactive | inactive | – | inactive | inactive
COc1cc2c(cc1N)oc1ccccc12 | inactive | 62.4 µM (active) | inactive | inactive | inactive | inactive | – | inactive | inactive | inactive | inactive | inactive | inactive | 33.1 µM (active) | inactive | inactive | inactive | inactive | – | inactive
Cc1ncc([N+](=O)[O-])n1CC(C)O (stereo not drawn) | inactive | inactive | inactive | inactive | inactive | inactive | – | – | – | – | inactive | inactive | inactive | inactive | inactive | inactive | inactive | inactive | inactive | –
CC(=O)OC[C@H]1O[C@@H](n2ncc(=O)[nH]c2=O)[C@H](OC(C)=O)[C@@H]1OC(C)=O | inactive | inactive | inactive | inactive | inactive | inactive | – | – | – | – | inactive | inactive | inactive | inactive | inactive | inactive | 0.5 µM (active) | inactive | inactive | –
Nc1nc2c(ncn2CCC(CO)CO)c(=O)[nH]1 | inactive | inactive | inactive | inactive | inactive | inactive | – | – | – | – | – | – | inactive | inactive | inactive | inactive | inactive | inactive | inactive | –
O=C(Oc1ccccc1)c1ccccc1C(=O)Oc1ccccc1 | inactive | inactive | inactive | inactive | inactive | inactive | – | inactive | inactive | inactive | – | inactive | inactive | inactive | inactive | inactive | inactive | inactive | inactive | –
